Most compounds without a hit are left out; they make up all but 27% or so of the library.
CYP2C19 activ = cytochrome P450 2C19 (human) activation; P33261; recombinant CYP2C19, luciferin-H EGE luminescence; stronger effect = higher value; 0 = fully inhibited enzyme, 1 = untreated enzyme; activation factor at 5 µM; 96,000 tested, under 10 active;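 active means activation factor of at least 2 at 5 µM in the primary screen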;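 further: 0 = wells with 2.5 mM tranylcypromine and 1 = vehicle-only wells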
CYP2C19 inhib = inhibitors of human CYP2C19 | AID 778 | inhibition, % at 5 µM | 21% of 96,000 active | CYP2C19 Supersomes, luciferin-H EGE luminescence, 30 min;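 active means CYP2C19 inhibition above a set limit at 5 µM in the primary screen, cut at about 50% in these data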;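 further: plate controls were negative control wells for no effect and 2.5 mM tranylcypromine positive control for full effect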
CYP2C9 inhib = human CYP2C9 inhibition; P11712; CYP2C9 Supersomes, luciferin-H conversion, luminescence; inhibition, % at 5 µM; 20% of 96,000 active; AID 777;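 active means blocking of liver enzyme CYP2C9 beyond about 50% at 5 µM, limit read from the data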
Cav3 T inh = human Cav3.2 channel inhibition, primary screen; O95180; Cav3.2-expressing cells, Fluo-4 calcium fluorescence FDSS; stronger effect = lower value; B-score at 10 µM; 4% of 100,000 active;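 active means single-dose well whose peak fluorescence ratio is a statistical outlier from its plate by either plate-standardised score or position-corrected B-score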
Target sequence (O95180 whole entry, looked up): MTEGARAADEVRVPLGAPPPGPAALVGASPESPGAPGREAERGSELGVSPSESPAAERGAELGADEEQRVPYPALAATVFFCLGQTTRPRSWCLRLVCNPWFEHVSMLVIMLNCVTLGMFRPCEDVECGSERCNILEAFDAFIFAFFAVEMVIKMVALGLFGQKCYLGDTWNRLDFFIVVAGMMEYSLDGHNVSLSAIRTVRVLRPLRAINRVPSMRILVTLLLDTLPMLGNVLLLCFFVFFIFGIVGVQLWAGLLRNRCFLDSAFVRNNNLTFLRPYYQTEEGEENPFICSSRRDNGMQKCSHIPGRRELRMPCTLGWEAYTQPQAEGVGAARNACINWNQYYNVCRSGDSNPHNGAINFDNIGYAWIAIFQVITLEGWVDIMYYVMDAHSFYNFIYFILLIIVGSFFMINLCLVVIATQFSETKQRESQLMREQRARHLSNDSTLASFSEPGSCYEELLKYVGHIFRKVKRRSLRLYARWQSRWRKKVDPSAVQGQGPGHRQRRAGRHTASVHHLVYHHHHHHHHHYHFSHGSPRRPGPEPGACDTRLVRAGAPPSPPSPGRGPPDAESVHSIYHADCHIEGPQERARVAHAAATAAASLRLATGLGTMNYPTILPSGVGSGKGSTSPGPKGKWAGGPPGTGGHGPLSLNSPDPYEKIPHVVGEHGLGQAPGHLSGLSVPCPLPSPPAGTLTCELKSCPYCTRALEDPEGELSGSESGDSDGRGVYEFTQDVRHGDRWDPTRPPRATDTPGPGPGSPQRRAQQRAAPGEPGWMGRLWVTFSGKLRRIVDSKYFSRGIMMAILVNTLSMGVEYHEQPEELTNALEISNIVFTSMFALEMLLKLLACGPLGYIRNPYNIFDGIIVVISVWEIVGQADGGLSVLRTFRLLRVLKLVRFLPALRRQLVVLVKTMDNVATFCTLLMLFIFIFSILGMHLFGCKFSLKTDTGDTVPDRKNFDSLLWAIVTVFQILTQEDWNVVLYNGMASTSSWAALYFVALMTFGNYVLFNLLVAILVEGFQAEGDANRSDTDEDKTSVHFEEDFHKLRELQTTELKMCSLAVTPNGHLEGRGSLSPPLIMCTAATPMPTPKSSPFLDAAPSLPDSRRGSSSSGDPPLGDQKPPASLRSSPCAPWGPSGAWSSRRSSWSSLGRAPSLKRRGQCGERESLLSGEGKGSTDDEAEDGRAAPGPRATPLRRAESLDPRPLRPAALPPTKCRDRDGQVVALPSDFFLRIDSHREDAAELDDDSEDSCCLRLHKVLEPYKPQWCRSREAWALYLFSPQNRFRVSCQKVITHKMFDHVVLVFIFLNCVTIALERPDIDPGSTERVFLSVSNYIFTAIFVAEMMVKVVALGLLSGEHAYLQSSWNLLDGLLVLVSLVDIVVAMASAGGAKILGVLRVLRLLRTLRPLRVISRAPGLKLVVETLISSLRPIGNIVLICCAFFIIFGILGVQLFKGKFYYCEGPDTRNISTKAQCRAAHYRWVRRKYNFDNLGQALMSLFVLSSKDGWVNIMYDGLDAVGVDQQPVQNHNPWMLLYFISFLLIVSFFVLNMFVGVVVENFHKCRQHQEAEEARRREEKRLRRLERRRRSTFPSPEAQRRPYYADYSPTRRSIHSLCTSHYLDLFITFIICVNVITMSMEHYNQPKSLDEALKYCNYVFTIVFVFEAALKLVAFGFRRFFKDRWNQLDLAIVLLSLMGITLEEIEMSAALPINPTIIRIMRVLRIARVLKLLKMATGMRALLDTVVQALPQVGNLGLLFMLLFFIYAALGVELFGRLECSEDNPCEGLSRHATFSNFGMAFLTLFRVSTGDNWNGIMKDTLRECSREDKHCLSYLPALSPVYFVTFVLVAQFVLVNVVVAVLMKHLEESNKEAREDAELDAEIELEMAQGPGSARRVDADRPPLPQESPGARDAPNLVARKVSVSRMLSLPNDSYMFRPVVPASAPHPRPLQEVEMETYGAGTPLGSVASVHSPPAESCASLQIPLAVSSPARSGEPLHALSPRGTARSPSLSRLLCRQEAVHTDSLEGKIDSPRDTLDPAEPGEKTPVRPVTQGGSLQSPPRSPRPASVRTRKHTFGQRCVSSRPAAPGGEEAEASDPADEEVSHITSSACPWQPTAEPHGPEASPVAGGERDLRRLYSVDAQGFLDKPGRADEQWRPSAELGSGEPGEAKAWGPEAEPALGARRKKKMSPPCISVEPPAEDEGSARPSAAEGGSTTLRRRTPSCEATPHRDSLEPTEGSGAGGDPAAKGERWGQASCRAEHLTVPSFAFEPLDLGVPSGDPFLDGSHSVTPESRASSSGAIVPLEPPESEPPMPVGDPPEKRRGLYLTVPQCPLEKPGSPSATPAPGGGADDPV
CYP2C9 activ = CYP2C9 (human) activation | P11712 | recombinant CYP2C9, luciferin-H conversion, luminescence; stronger effect = higher value; factor 1 = untreated enzyme, 0 = blocked | activation factor at 5 µM | 1.4% of 96,000 active;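 active means activation factor of 2 or more for CYP2C9 at a 5 µM dose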;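 further: 0 = sulfaphenazole-blocked wells and 1 = vehicle-only wells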
* = called active by the depositor; / = no result given.

SMILES	CYP2C19 activ	CYP2C19 inhib	CYP2C9 inhib	Cav3 T inh	CYP2C9 activ
O=C(Nc1cccc(Cl)c1N1CCCCC1)c1ccc2c(c1)OCCO2	0.8	19	65*	0.18	0.3
COc1cccc(C(=O)Nc2c3c(nn2-c2cccc(C)c2C)CS(=O)C3)c1OC (centres undefined)	0.9	13	14	1.8	0.9
Cc1ccc(CNC(=O)c2ccc(CN3CCOCC3)cc2)cc1	1.1	-15	1	1.5	1
Cc1cc(C)c(Cn2c(=O)n(CCCC(=O)NCc3ccco3)c(=O)c3sccc32)c(C)c1	0.7	27	61*	0.64	0.4
O=C(NCc1ccc2c(c1)OCO2)c1cc(-c2ccccc2)nn1CC1CC(c2cccnc2)=NO1 (centres undefined)	/	/	/	1.7	/
CC(C)Oc1cccc(-c2nnc(SCC(=O)Nc3ccc4c(c3)OCCO4)n2N)c1	0.5	50*	71*	-0.5	0.3
COc1ccccc1CNC(=O)c1oc2ccc(S(=O)(=O)N3CCCC3)cc2c1C	0.5	47	73*	/	0.3
CCCNC(=O)CN1C(=O)NC2(CCCc3cc(OC)ccc32)C1=O (centres undefined)	1	3	-15	0.017	1.1
Cn1c(=O)cc(OCCCC(=O)Nc2cccnc2)c2ccccc21	1	-1	3	-0.47	1
O=C(CSc1nnc(-c2ccc(Br)cc2)n1C1CCCCC1)N1CCCC1	/	/	/	0.78	/
Cc1ncsc1C(=O)Nc1nc2c(s1)CCCC2	0.3	66*	19	0.45	0.8
CC(=O)c1cc2c(cc1NS(=O)(=O)c1ccc(C)cc1)OCCO2	0.6	43	-17	-0.0092	1.2
COc1ccc(N2CCN(C(=O)c3ccc(Oc4ccc(C(F)(F)F)cn4)cc3)CC2)cc1	0.8	19	12	-0.43	0.9
COc1cc(CNCCO)cc(Br)c1OCc1cccs1	0.6	44	-17	0.018	1.2
CCn1c(Cn2nnc(-c3ccccc3)n2)nnc1SCC(=O)Nc1cccc(C(C)=O)c1	0.3	70*	42	-2.6	0.6
CCOC(=O)N1CCN(c2nc3ccccc3nc2C(C#N)S(=O)(=O)c2ccc(C)cc2)CC1 (centres undefined)	0.7	33	92*	/	0.1
COC(=O)c1ccccc1NC(=O)c1cccc(NC(=O)c2ccc(Br)o2)c1C	0.6	35	14	-5*	0.9
COc1ccc(CC(C(=O)Nc2cc(C)ccc2C)/C(N)=N/O)cc1 (centres undefined)	0.6	40	0	/	1
CCOc1cc(S(=O)(=O)NCCN2CCOCC2)c(C)cc1C	0.2	75*	-106	-0.045	2.1*
O=C1CS/C(=C\[N+](=O)[O-])N1c1ccc(OC(F)(F)F)cc1	0.6	38	-3	1.1	1
Cc1ccc(-c2nn3c(C)nnc3s2)cc1NC(=O)c1cccs1	0.7	26	49	0.22	0.5
COc1ccc(C2=NO[C@@H]3C(=O)N(c4ccc(C)cc4C)C(=O)[C@H]23)cc1OC	1	-1	0	0.047	1
CCc1nnc(NC(=O)CSc2nnc(CNc3ccc(Cl)cc3)o2)s1	0.9	14	44	-4*	0.6
O=C(CN1C(=O)CCS(=O)(=O)c2ccccc21)NCc1ccccc1	/	/	/	0.8	/
COc1ccc(CC(=O)Nc2nc3ccc(F)cc3s2)cc1S(=O)(=O)N1CCOCC1	0.2	75*	75*	-2.1	0.3
SMILES	CYP2C19 activ	CYP2C19 inhib	CYP2C9 inhib	Cav3 T inh	CYP2C9 activ
COc1ccc(S(=O)(=O)N(CC(=O)NCc2ccco2)c2ccccc2)cc1OC	0.1	91*	9	0.47	0.9
Cc1ccc(C2N(c3ccc(F)cc3)C(=O)C3CCCN32)cc1 (centres undefined)	0.5	50*	32	-0.033	0.7
Cc1cccc(N(CC(=O)NCC2CCCO2)C(=O)CCC(=O)Nc2cc(C)on2)c1 (centres undefined)	0.7	34	52*	-0.69	0.5
C/C(=N\NC(=O)c1csc2ccccc12)c1ccc(O)cc1	0.2	84*	-175	/	2.8*
COc1c(Br)cc(Br)cc1C(=O)O	1.2	-17	6	0.84	0.9
O=C(Cn1nc(-c2ccccc2F)ccc1=O)NCc1ccc2c(c1)OCO2	0.3	72*	56*	-0.18	0.4
COC(=O)c1ccccc1NC(=O)CSc1nnnn1-c1ccc(C)cc1C	0.8	20	-38	-0.45	1.4
